We go through 25 compounds from PubChem BioAssay (NCATS).

SMILES strings stand for the structures. A number with no mark means an inactive call. Records with an inconclusive call do not appear. Entries that show only a call come without a potency. The source made the active and inactive calls. The call rests on the fitted dose curve; in most records, active means well fitted curve in the direction sought with a large enough effect; inconclusive means small, poorly fitted or top-dose-only effect, or another doubt; inactive means no such curve, though single readings can be large; an effect the other way counts as inactive or inconclusive.

Experiment [1] has as its target Cytochrome P450 2D6 (Homo sapiens) (UniProt P10635). Put plainly: qHTS Assay for Inhibitors and Substrates of Cytochrome P450 2D6 (AID 891). Further: nearly all actives have a fitted effect of over 60% in size. Further: potency means the concentration at half of the fitted maximal effect.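 On activity change, negative = inhibition: luciferin methyl ether substrate demethylated by CYP2D6 with NADPH regeneration.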 The conditions noted are these: recombinant CYP2D6, luciferin-ME EGE luminescence; series mostly up to 57.1 µM. On the procedure: NIH Molecular Libraries Screening Centers Network [MLSCN]
NIH Chemical Genomics Center [NCGC]
The P450 gene superfamily is involved in the metabolism and clearance of xenobiotics. This assay used human CYP2D6 to measure the demethylation of ethylene glycol ester of luciferin 6' methyl ether (Luciferin-ME EGE; […]) to luciferin. The luciferin is then measured by luminescence after the addition of a luciferase detection reagent. Luciferin-ME EGE concentration in the assay was equal to its Km for CYP2D6. Inhibitors and some substrates limit the production of luciferin, and decrease measured luminescence.
NCGC Assay Protocol Summary:
Two uL of enzyme and substrate mix (final concentrations: 5nM CYP2D6, 30uM Luciferin-ME EGE, 100mM KPO4) were dispensed into a white, solid bottom 1536-well microtiter plate. 23nL of compound was transferred by a pin tool. The plate was incubated at room temperature for 10 min. Two uL of an NADPH regeneration solution (Promega supplied reagent) was dispensed and the reaction was allowed to continue for 60 min at room temperature. Then the reaction was stopped by reconstituted luciferin detection buffer. After another 20 min of incubation the plate was read on the ViewLux (Perkin Elmer) at 60 sec exposure and 2x2 binning. This protocol was carried out with Promega-Glo reagents and further information can be found at http://www.promega.com/tbs/tb325/tb325.pdf. Data were normalized to the to AC100 inhibition (1.43 uM quinidine).
Keywords: P450, CYP2D6, Luciferase, MLSMR, MLSCN, NIH Roadmap, qHTS, NCGC
On the technique in general: Quantitative high-throughput screening tests each substance at several concentrations.

A short description of experiment [2]: Confirmation and Secondary Assay for Modulators of Hemoglobin Beta Chain Splicing at IVS2 654 locus (AID 910).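 Further: per-well total GFP intensity by laser scanning cytometry after 2-day treatment.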 The conditions noted are these: HeLa EGFP-654 splicing reporter, GFP fluorescence, 48 h; series mostly up to 46.1 µM. The method in brief: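 HeLa cells stably carrying EGFP interrupted by mutant beta-globin IVS2-654 intron (CMV-driven) were treated with compound for 2 days at 37C; corrected splicing was scored as total peak GFP intensity per well (488 nm excitation, 500-520 nm emission).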

Experiment [3] has as its target Cytochrome P450 3A4 (Homo sapiens) (UniProt P08684). The experiment is described as follows: qHTS Assay for Activators of Cytochrome P450 3A4 (AID 885). Further: nearly all actives have a fitted effect of over 65% in size. The conditions noted are these: recombinant CYP3A4, Luciferin-PPXE luminescence, 60 min; series mostly up to 57.1 µM. The method in brief: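 Luminescent readout of luciferin formed from 25 uM Luciferin-PPXE (KM level) by 20 nM CYP3A4 in 200 mM KPO4, with 60 min NADPH-driven reaction at room temperature after 10 min compound exposure. Ketoconazole (57 uM) defined 100% inhibition.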

Experiment [4] shares this target. The experiment is described as follows: qHTS Assay for Inhibitors and Substrates of Cytochrome P450 3A4 (AID 884). Further: nearly all actives have a fitted effect of over 50% in size. Further: potency means the concentration at half of the fitted maximal effect. The conditions noted are these: recombinant CYP3A4, Luciferin-PPXE luminescence; series mostly up to 57.1 µM. An outline of the steps: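 Luminescent readout of luciferin produced by CYP3A4 (20 nM) dealkylation of Luciferin-PPXE, 25 uM (its KM). NADPH-driven reaction ran 60 min at RT after 10 min compound preincubation; data scaled to 57 uM ketoconazole as 100% inhibition.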

In experiment [5] the target is Cytochrome P450 2C9 (Homo sapiens) (UniProt P11712). The experiment is described as follows: qHTS Assay for Inhibitors and Substrates of Cytochrome P450 2C9 (AID 883). Further: nearly all actives have a fitted effect of over 60% in size. The conditions noted are these: recombinant CYP2C9, luciferin-H luminescence, 60 min; series mostly up to 25.6 µM. An outline of the steps: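 CYP2C9 deoxyluciferin hydroxylation, 37C, 60 min with NADPH regeneration; 10nM enzyme, 100uM Luciferin-H (KM). Glo detection reagent stopped reaction; luminescence normalized to sulphaphenazole (57uM) full inhibition.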

Experiment [6] concerns the target Cytochrome P450 2C19 (Homo sapiens) (UniProt P33261). Put plainly: qHTS Assay for Inhibitors and Substrates of Cytochrome P450 2C19 (AID 899). Further: nearly all actives have a fitted effect of over 60% in size. The conditions noted are these: recombinant CYP2C19, luciferin-H EGE luminescence; series mostly up to 25.6 µM. The method in brief: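 In 50mM KPO4, the reaction held 5nM enzyme and KM-level (10uM) Luciferin-H EGE; it ran 60 min at 37C after NADPH regeneration and a 10 min compound preincubation. Luminescence values were scaled to 57uM ketoconazole as complete inhibition.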

Cytochrome P450 3A4 (Homo sapiens), sequence (P08684 whole entry, looked up): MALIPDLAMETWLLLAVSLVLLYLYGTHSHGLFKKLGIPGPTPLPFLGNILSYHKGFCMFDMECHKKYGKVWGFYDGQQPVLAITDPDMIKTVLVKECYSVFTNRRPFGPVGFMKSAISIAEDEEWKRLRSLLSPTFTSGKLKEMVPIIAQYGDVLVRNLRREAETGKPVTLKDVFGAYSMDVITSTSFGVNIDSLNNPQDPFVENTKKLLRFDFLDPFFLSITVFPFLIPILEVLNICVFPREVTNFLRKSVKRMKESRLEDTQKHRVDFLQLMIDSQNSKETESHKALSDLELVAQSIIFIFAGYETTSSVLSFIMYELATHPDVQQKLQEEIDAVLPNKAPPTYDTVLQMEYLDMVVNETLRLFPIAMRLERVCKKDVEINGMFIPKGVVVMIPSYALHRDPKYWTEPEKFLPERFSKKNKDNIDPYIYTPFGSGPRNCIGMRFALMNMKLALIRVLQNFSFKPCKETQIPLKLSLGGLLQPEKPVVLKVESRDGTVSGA
Cytochrome P450 2D6 (Homo sapiens), sequence (P10635 whole entry, looked up): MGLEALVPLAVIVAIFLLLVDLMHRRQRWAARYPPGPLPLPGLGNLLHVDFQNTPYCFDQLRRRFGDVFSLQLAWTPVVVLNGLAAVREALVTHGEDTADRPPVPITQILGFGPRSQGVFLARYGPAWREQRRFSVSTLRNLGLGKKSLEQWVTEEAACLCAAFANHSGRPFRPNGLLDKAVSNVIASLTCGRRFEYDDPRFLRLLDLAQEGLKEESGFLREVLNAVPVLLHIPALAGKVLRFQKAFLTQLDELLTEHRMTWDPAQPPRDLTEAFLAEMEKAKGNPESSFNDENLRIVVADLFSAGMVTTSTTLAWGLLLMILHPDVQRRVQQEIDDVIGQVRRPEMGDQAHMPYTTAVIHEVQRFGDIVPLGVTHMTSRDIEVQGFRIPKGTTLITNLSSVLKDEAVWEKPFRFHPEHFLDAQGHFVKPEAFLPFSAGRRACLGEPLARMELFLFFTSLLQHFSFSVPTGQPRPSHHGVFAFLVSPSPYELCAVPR
Cytochrome P450 2C9 (Homo sapiens), sequence (P11712 whole entry, looked up): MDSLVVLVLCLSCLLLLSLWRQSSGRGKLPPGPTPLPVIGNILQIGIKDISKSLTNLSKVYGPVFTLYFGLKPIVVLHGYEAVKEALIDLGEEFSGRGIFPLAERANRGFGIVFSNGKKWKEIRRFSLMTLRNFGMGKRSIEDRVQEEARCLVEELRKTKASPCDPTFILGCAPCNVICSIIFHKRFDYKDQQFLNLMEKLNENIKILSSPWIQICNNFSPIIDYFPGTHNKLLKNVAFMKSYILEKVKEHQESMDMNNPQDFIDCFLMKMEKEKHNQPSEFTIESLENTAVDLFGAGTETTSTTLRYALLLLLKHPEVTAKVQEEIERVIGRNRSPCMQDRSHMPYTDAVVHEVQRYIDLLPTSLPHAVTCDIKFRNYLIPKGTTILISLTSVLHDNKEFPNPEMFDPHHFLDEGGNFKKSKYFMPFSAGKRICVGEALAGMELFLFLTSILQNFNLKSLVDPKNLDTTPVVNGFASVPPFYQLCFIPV
Cytochrome P450 2C19 (Homo sapiens), sequence (P33261 whole entry, looked up): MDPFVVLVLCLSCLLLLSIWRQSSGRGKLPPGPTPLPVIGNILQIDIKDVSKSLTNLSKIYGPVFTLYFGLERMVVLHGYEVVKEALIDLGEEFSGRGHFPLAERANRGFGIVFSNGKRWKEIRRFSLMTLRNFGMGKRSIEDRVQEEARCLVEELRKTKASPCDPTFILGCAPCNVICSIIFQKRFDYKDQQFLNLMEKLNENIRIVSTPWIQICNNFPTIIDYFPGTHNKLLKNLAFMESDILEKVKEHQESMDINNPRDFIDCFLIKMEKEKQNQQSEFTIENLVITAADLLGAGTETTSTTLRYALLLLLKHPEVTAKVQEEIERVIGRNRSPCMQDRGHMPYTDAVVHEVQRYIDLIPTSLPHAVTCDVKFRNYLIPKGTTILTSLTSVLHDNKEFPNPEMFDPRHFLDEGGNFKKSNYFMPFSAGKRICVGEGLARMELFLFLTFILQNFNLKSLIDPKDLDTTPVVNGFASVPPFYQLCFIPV

As to `O=C(O)CCC(=O)C(=O)O`, the activity change, negative = inhibition in experiment [1] was 16.8% [at 11.4 µM].

With `CN=C(NC#N)Nc1ccc(C2=NNC(=O)C[C@@H]2C)cc1`, in experiment [1], the Potency result is “inactive”.

For `CC1=C(/C=C/C(C)=C/C=C/C(C)=C/CO)C(C)(C)CCC1`, in experiment [2], the outcome was inactive.

For `CCOc1ccc2c(c1)C(C)=CC(C)(C)N2`, in experiment [2], the outcome was inactive.

Turning to `NC(=O)c1ncn(C2OC(CO)C(O)C2O)n1` (centres undefined), in experiment [2], the result was inactive.

`CC(C(=O)O)c1ccc(N2Cc3ccccc3C2=O)cc1` (centres undefined): the result in experiment [3] and in experiment [2] was inactive.

Consider `CN(C)CCCN1c2ccccc2C(C)(C)c2ccccc21`, for which the Potency in experiment [1] was 3.98 µM (active).

Consider `Cc1c(C)c2c(c(C)c1O)CC[C@@](C)(CCC[C@H](C)CCC[C@H](C)CCCC(C)C)O2`, for which, in experiment [4], the Potency entry is “inactive”.

Turning to `Oc1cc(O)c2c(c1)OC(c1ccc(O)c(O)c1)C(O)C2` (centres undefined), the Potency entry in experiment [4] is “inactive”. Besides, the outcome in experiment [2] was inactive.

For `O=C(O)CN(CCN(CC(=O)O)CC(=O)O)CC(=O)O`, the Potency entry in experiment [4] is “inactive”. Besides, the compound was called inactive in experiment [2].

`Cc1c(C)c2c(c(C)c1O)CC[C@@](C)(CCC[C@@H](C)CCC[C@@H](C)CCCC(C)C)O2`: the result in experiment [5] and in experiment [6] was inactive.

Regarding `CC1=C(/C=C/C(C)=C/C=C/C(C)=C/C=C/C=C(C)/C=C/C=C(C)/C=C/C2=C(C)CCCC2(C)C)C(C)(C)CCC1`, the Potency result in experiment [4] is “inactive”. Besides, in experiment [2], the compound was called inactive.

As to `CN1Cc2c(N)cccc2C(c2ccccc2)C1` (centres undefined), the call in experiment [2] was inactive.

`Cc1cn([C@H]2C[C@H](O)[C@@H](CO)O2)c(=O)[nH]c1=O`: the Potency entry in experiment [4] is “inactive”.

`O=c1ccn([C@@H]2O[C@H](CO)[C@@H](O)[C@H]2O)c(=O)[nH]1`: the Potency result in experiment [4] is “inactive”.

For `O=C1CSC2(CCN(CCCN3c4ccccc4Sc4ccc(Cl)cc43)CC2)N1`, the Potency in experiment [1] is 0.631 µM (active).

Consider `CCCC(=O)Nc1ncnc2c1ncn2C1OC2COP(=O)(O)OC2C1OC(=O)CCC` (centres undefined), for which the call in experiment [2] was inactive.

Turning to `OCc1ccccc1O[C@@H]1O[C@H](CO)[C@@H](O)[C@H](O)[C@H]1O`, the Potency result in experiment [4] is “inactive”.

As to `Nc1c(Br)cc(Br)cc1CNC1CCC(O)CC1` (centres undefined), in experiment [2], the compound was called inactive.

As to `CC1=C(/C=C/C(C)=C/C=C/C(C)=C/C=C/C=C(C)/C=C/C=C(C)/C=C/C2=C(C)C(=O)CCC2(C)C)C(C)(C)CCC1=O`, the Potency entry in experiment [4] was “inactive”. The outcome in experiment [2] was inactive.

On to `CC(Cc1ccc(O)c(O)c1)C(C)Cc1ccc(O)c(O)c1` (centres undefined), for which the Potency in experiment [4] is 12.6 µM (active). Further, the result in experiment [3] was inactive.

With `CCC(=O)NCCC1CCc2ccc3c(c21)CCO3` (centres undefined), in experiment [2], the compound was classed as inactive.

Consider `C=CCSSSCC=C`, for which the outcome in experiment [3] and in experiment [2] was inactive.

On to `CC(C)N=c1cc2n(-c3ccc(Cl)cc3)c3ccccc3nc-2cc1Nc1ccc(Cl)cc1`, for which, in experiment [1], the Potency is 2.51 µM (active).

Turning to `C[C@@H]1CCC2[C@@H](C)[C@@H](O)O[C@@H]3O[C@@]4(C)CC[C@@H]1[C@@]23OO4` (some centres undefined), the result in experiment [3] and in experiment [2] was inactive.
